Vaccinia Venus: vaccinia inhibition (Venus reporter); Vaccinia virus Venus reporter expression, fluorescence; hit rate 0.46% among 330,000; Potency, µM (titrated, usually from 36.5 µM), for inactives: at the top dose activity change, negative = inhibition, hits mostly inhibitors; calls by dose curve; tested in A549 cells; note: potency is the fitted concentration of half-maximal effect; nearly all actives have a fitted effect of over 30% in size
HCMV inh: inhibitors of human cytomegalovirus; HFF cells, HCMV-luciferase reporter, 72 h; hits give low values; activity change, negative = inhibition, % at 57.5 µM; hit rate 4.5% among 410,000; in the data active = activity change below about -60%; inconclusive = no clear call, values can overlap the other calls; inactive = above about -39%
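Two-dose cell screen: HFF monolayers treated with compounds and infected with luciferase-expressing HCMV at 1 PFU/cell, 72 h at 37C, then lysed for luciferase measurement.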
FMDV antiviral: blocks foot and mouth disease virus; hit rate 1.2% among 410,000; FMDV antiviral cell-based qHTS; AID 1159524; Potency, µM (titrated, usually from 57.9 µM), inactives show top-dose activity change, negative = inhibition, usual class: inhibitors; calls by dose curve; tested in HEK293T cells; note: read-out not given here; potency is the fitted concentration of half-maximal effect; nearly all actives have a fitted effect of over 45% in size
HCV inh: inhibitors of hepatitis C virus infection; Huh7.5.1 HCVcc-Cre infection, luciferase reporter, 44 h; hit rate 3.4% among 340,000; Potency, µM (highest dose often 41.8 µM), inactives show at the highest dose activity change, negative = inhibition, hits mostly inhibitors; AID 651820; active = well fitted inhibition curve with a large enough effect; inconclusive = small, poorly fitted or top-dose-only effect, or another doubt; inactive = no such curve, though single readings can be large or run the other way; note: potency is the fitted concentration of half-maximal effect
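Cells (1,000/well) were plated 4 h before compound, then infected with HCVcc-Cre virus (~0.5 moi). After 44 h further culture, infection was read as luciferase luminescence following a 15 min substrate incubation at room temperature.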
VACV mCherry inh: inhibitors of vaccinia virus infection (mCherry reporter signal); Vaccinia virus mCherry reporter infection, fluorescence; Potency, µM (highest dose often 36.5 µM), inactives show at the top dose activity change, negative = inhibition, usual class: inhibitors; hit rate 0.63% among 310,000; AID 720579; calls by dose curve; tested in A549 cells; note: potency is the fitted concentration of half-maximal effect; nearly all actives have a fitted effect of over 35% in size
* = called active by the depositor; i = inactive; ? = inconclusive; / = no result shown. In the library only some 7.3% were active in any assay of this set; here they are far more common. % is set by controls: 0 for no effect and ±100 for the full control effect.

SMILES	Vaccinia Venus	HCMV inh	FMDV antiviral	HCV inh	VACV mCherry inh
Cc1n[nH]c(C)c1S(=O)(=O)N1CCCC(C(=O)N2CCN(c3ccc(Cl)cc3)CC2)C1 (stereo unspecified)	?	-75.6*	20µM*	?	?
O=C(CSc1n[nH]c(=O)[nH]c1=O)c1ccccc1	?	-66.6*	-16.4%	10.0%	/
Cc1cccc(-c2noc(-c3cccnc3NCc3ccco3)n2)c1	-3.0%	1.3	31.3%	/	-13.9%
Cc1c(C(=O)N2CCCCC2)oc2ccc(Br)cc12	-9.2%	16.0	91.6%	22.4µM*	-3.3%
CCOC(=O)CSc1nc2ccccc2c(=O)n1CC1CCCO1 (stereo unspecified)	/	8.9	-18.9%	8.91µM*	/
COc1ccc2[nH]c3c(NCc4ccco4)ncnc3c2c1	-23.2%	/	-2.6%	?	?
O=C(O)c1ccc(C=C(c2nc3ccccc3s2)c2nc3ccccc3s2)cc1	-1.5%	125.4	?	5.3%	-12.3%
O=C(Nc1cccc(-c2cccc(F)c2)c1)C1CCN(C2CCOCC2)CC1	/	0.0	-14.3%	12.6µM*	/
CC(=O)NCCNc1nc(-c2ccccc2C)nc2ccccc12	/	/	-3.2%	/	/
O=C(/C=C/c1ccccc1)Nc1cc(NC(=O)/C=C/c2ccccc2)cc(C(=O)O)c1	-4.2%	20.0	-10.1%	5.3%	i
c1ccc(CN2C3=NCCN3c3ccccc32)cc1	4.7%	11.4	?	?	i
O=C(O)C1CCCN(S(=O)(=O)c2ccc(Cl)s2)C1 (stereo unspecified)	-4.1%	-27.9	0.0%	5.5%	8.3%
COc1ccc(NC(=O)CCC2CCCCC2)cc1S(=O)(=O)N1CCCCC1	-25.1%	-81.6*	-12.2%	?	?
O=C1CCCN1c1ccc(S(=O)(=O)NCCOc2ccccc2)cc1	-19.4%	-28.8	-27.7%	-22.7%	-30.2%
COc1cccc(-c2csc(N3CCN(C(=S)Nc4cccc(Cl)c4)CC3)n2)c1	?	-21.7	/	?	i
CN(CC(=O)Nc1ccc(F)cc1)C(=O)c1cccc(S(=O)(=O)N2CCN(c3ccccc3)CC2)c1	-24.6%	-15.2	?	-41.7%	-26.1%
CCN(CC)C(=O)CSc1nc2sc3c(c2c(=O)n1CCCOC)CCC3	-11.4%	-76.1*	-11.9%	-19.8%	-13.4%
CCC1CN(CC(=O)N(C)Cc2nc3ccccc3[nH]2)Cc2cc(OC)ccc2O1 (stereo unspecified)	5.3%	/	15.4%	/	-9.8%
CC(=O)c1ccc(N2CCN(C(=O)CCC(=O)Nc3ccc4nc(N5CCN(C)CC5)cc(C)c4c3)CC2)cc1	?	1.3	1.1%	8.91µM*	?
CN(CCCS(=O)(=O)[O-])c1ccc(/C=C/c2ccc3ccccc3[n+]2C)cc1	/	94.0	-13.3%	18.6%	/
Cc1ccc(CNCc2cc3c(C(C)(C)C)nn(-c4ccccc4)c3[nH]c2=O)cc1	-20.5%	?	/	10µM*	-11.4%
CCN(c1ccccc1)S(=O)(=O)c1ccc(Cl)c(NC(=O)CNCc2ccccc2OC)c1	-16.1%	20.6	?	11.2µM*	i
CNc1c2cccc(C)c2nc2c(C(=O)NCCN(C)C)cccc12	2.24µM*	-100.0*	?	1.41µM*	2.24µM*
O=C(C1CC1)N1CC(=O)N2[C@@H](CO)[C@H](c3ccc(Br)cc3)[C@@H]2C1	/	-16.9	/	/	/
O=C(NCc1cccc(Br)c1)c1cnn(-c2ccc(F)cc2)c1-n1cccc1	7.1%	-23.0	-17.6%	/	-7.3%
SMILES	Vaccinia Venus	HCMV inh	FMDV antiviral	HCV inh	VACV mCherry inh
Cc1ccccc1CNC(=O)c1ccc2[nH]c(C)c(C)c2c1	-7.5%	0.0	34.9%	/	-6.7%
CN(C)c1nc2c(N)ncnc2n1C1OC(CO)C(O)C1O (stereo unspecified)	-8.6%	-19.5	-6.2%	29.7%	-14.8%
CCN(CC)S(=O)(=O)c1ccc(C)c(NC(=O)CNc2cccc(S(=O)(=O)N3CCOCC3)c2)c1	-4.9%	-4.2	-27.3%	?	-28.0%
CCOC(=O)c1oc2ccc(S(=O)(=O)Nc3ccc4c(c3)n(C)c(=O)n4C)cc2c1C	0.0%	-64.9*	/	?	i
OCCN1CCN(C(c2ccccc2Cl)c2sc3nc(-c4ccco4)nn3c2O)CC1 (stereo unspecified)	2.1%	13.9	5.0%	/	-6.3%
CCOc1ccccc1-c1nc(C(N)=O)c2c(n1)n(-c1ccc3c(c1)OCO3)c(=O)n2C	7.6%	1.6	-11.1%	/	11.4%
Cc1cccc(CC2CC(=O)N(c3nc4ccccc4s3)C2=O)c1 (stereo unspecified)	-0.8%	-15.0	-13.2%	2.0%	i
O=C(Nc1cccc(C(=O)O)c1)/C(=C\C=C\c1ccccc1)NC(=O)c1ccccc1	-7.7%	-104.4*	4.1%	10.8%	-0.8%
O=C(NCc1cccnc1)c1ccc(COc2ccccc2Br)cc1	-20.7%	-76.5*	?	?	i
Cn1c(=O)c2c(nc(-c3ccc(N(CCCl)CCCl)cc3)n2C)n(C)c1=O	-22.2%	-30.3	31.6µM*	?	?
CC(=O)Nc1ccc(Nc2nc(-c3cc4ccccc4oc3=O)cs2)cc1	?	1.5	-29.8%	?	-20.2%
Cc1cccc(C)c1NC(=O)c1nc2ccc([N+](=O)[O-])cc2nc1-c1ccccc1	/	42.0	/	/	/
Cc1ccccc1CC(=O)NC1CCN(Cc2ccccc2)CC1	2.2%	24.6	-8.6%	-12.8%	i
CCOC(=O)c1cc(-c2ccncc2)nc2c1c(C)nn2-c1ccccn1	?	-9.8	?	7.94µM*	-24.9%
O=C(C1CCN(S(=O)(=O)c2cccc3cccnc23)CC1)N1CCN(c2ccc(Cl)cc2)CC1	-24.1%	-79.2*	-29.8%	11.2µM*	8.4%
Cc1ccc(S(=O)(=O)CCC(=O)c2cccc([N+](=O)[O-])c2)cc1	-22.1%	-11.7	25.1µM*	?	-4.6%
O=C(C[n+]1ccc(/C=C/c2ccccc2)cc1)c1ccc2c(c1)OCCO2	-25.4%	-82.6*	-22.6%	?	-15.0%
O=[N+]([O-])c1ccc(N/N=C/c2sc(N3CCOCC3)nc2-c2ccccc2)c(S(=O)(=O)Nc2ccccc2Cl)c1	?	?	?	3.55µM*	?
COc1ccc(CN2CCC(CO)(CCOc3ccccc3)CC2)c(OC)c1C	-11.3%	-26.7	-27.2%	?	-17.1%
CCCOc1ccc(C(=O)Nc2ccc(NC(=O)c3cccs3)cc2)cc1	-4.1%	-6.3	7.1%	12.0%	-9.6%
